91 molecules from PubChem BioAssay AID372 (MTDP, 2006) can be followed below.

The whole screen tested about 100,000 compounds, of which about 770 (0.77%) were called active. Cut-off read from the data, not from the text of the source: active = inhibition above about 50%; inactive = the rest. The list comes from a sample in which actives are over-represented; it also holds similar structures and randomly drawn compounds.

For the experiment, the target named is Gag-Pol polyprotein (Human immunodeficiency virus type 1 group M subtype B (isolate HXB2)) (UniProt P04585). The experiment is described as follows: RNase H inhibition, HIV 1 Gag Pol polyprotein, FRET biochemical assay, screening (AID 372). Conditions: HIV-1 RT RNase H, FRET RNA/DNA substrate fluorescence; at 10 µM; stronger effect = higher value.
In general, inhibition refers to how much of the control response was suppressed. Turning to `CCOC(=O)c1ccc(NC(=O)Cc2ccc(Br)cc2)cc1`, the inhibition is 3% (inactive).

Consider `CC1(C)OC(=O)C(=Cc2ccc(I)o2)C(=O)O1`, for which the inhibition was 53% (active).

`CCCc1cc2c(-c3ccccc3)cc(=O)oc2cc1OCC`: the inhibition is 22% (inactive).

Turning to `N/C(=N/OC(=O)c1cccc([N+](=O)[O-])c1)c1nonc1N`, the inhibition was 14% (inactive).

With `COc1ccc(Cc2nc3ccccc3c(=O)n2/N=C/c2c[nH]c3ccccc23)cc1OC`, the inhibition was 52% (active).

For the molecule `O=C(Nc1nnc(Cc2ccc(Cl)cc2)s1)Nc1ccc(Cl)cc1Cl`, the inhibition is 37% (inactive).

`COc1ccc(-c2n[nH]c(=S)n2N=Cc2ccc(-c3ccccc3)cc2)cc1`: the inhibition was 45% (inactive).

Take `COc1cc([N+](=O)[O-])ccc1-c1ccc(C(=O)Nc2ccc(I)cc2Cl)o1`: the inhibition is 51% (active).

Regarding `Cc1ccc(N(CC(=O)NC2CCCC2)S(=O)(=O)c2ccc(F)cc2)cc1`, the inhibition was 5% (inactive).

`O=C(/C=C\c1ccc([N+](=O)[O-])cc1)Nc1ccc(N2CCOCC2)cc1`: the inhibition was 7% (inactive).

`O=C(COc1ccccc1)Nc1cc(C(F)(F)F)cc(C(F)(F)F)c1`: the inhibition is 0% (inactive).

As to `Cc1cccc(-c2nc(-c3cccnc3)no2)c1`, the inhibition was 27% (inactive).

For the molecule `O=[N+]([O-])c1ccccc1S(=O)(=O)NCCSCc1ccc(Cl)cc1`, the inhibition is 50% (active).

Consider `Cc1c(O)ccc(C(=O)Cc2ccccc2Cl)c1O`, for which the inhibition is 10% (inactive).

For `O=C(CSc1ccccc1)N/N=C/c1ccccc1O`, the inhibition was 7% (inactive).

In the case of `CCOc1ccccc1OCCOc1cccc(Br)c1`, the inhibition is 3% (inactive).

For the molecule `O=C1C2C3C=CC(CC3)C2C(=O)N1/N=C/c1cccs1` (stereo unspecified), the inhibition was 56% (active).

As to `Cc1ccc(-c2ccc(C=C3C(=O)NC(=O)NC3=O)o2)c([N+](=O)[O-])c1`, the inhibition is 14% (inactive).

`CCc1ccc(C=Nn2c(-c3ccc(Cl)cc3)n[nH]c2=S)cc1`: the inhibition is 3% (inactive).

On to `N#C/C(=C\c1cc(Br)ccc1OCc1ccccc1)C(N)=O`, for which the inhibition was 10% (inactive).

For the molecule `CCOC(=O)C1=C(C)N(c2ccccc2)C(=O)C1`, the inhibition was 10% (inactive).

On to `CCOc1ccc(N(CC(N)=O)S(=O)(=O)c2ccc(SC)cc2)cc1`, for which the inhibition is 0% (inactive).

Turning to `CCOC(=O)C1=C(CC)OC(N)=C(C#N)C1c1cccs1` (stereo unspecified), the inhibition is 30% (inactive).

As for `COc1ccc(NC(=O)C2CC(C)=C(C)CC2C(=O)O)cc1` (stereo unspecified), the inhibition was 2% (inactive).

With `Cn1c(O)c(N=NC(=O)C2COc3cc4ccccc4cc3O2)c2ccccc21` (stereo unspecified), the inhibition was 50% (active).

With `O=[N+]([O-])c1ccccc1S(=O)(=O)Nc1ccc(S(=O)(=O)N2CCCCC2)cc1`, the inhibition was 0% (inactive).

On to `Cc1ccc(C)c(OCCOc2ccc(Cl)cc2/C=C2\SC(=S)NC2=O)c1`, for which the inhibition is 63% (active).

Turning to `COCCOC(=O)C1=C(C)NC(=O)CC1c1ccccc1Br` (stereo unspecified), the inhibition is 3% (inactive).

Consider `CCCN(CCC)CCCNC(=O)/C=N\O`, for which the inhibition was 6% (inactive).

Regarding `Oc1c(Br)cc(/C=N/Nc2nnc3c(n2)[nH]c2ccccc23)c(O)c1Br`, the inhibition was 12% (inactive).

As to `CCC1CCCCN1S(=O)(=O)c1ccc(Cl)c([N+](=O)[O-])c1` (stereo unspecified), the inhibition is 12% (inactive).

For `COc1ccc(C(=O)NC(=S)Nc2ccc3ccccc3c2)cc1OC`, the inhibition was 17% (inactive).

For the molecule `CC(C)(C)C1(O)CC(C(F)(F)F)=NN1C(=O)c1ccc([N+](=O)[O-])cc1` (stereo unspecified), the inhibition is 18% (inactive).

With `Cc1nc(-c2ccccc2)sc1C(=O)Nc1ccc(Br)cc1`, the inhibition is 15% (inactive).

For the molecule `CCc1ccc(-n2nc(C)c3c(C)cc(=O)oc32)cc1`, the inhibition was 7% (inactive).

`CCN1C(=O)/C(=C2\SC(=O)N(Cc3ccccc3)C2=O)c2ccccc21`: the inhibition was 59% (active).

On to `COc1ccc(Br)cc1C(=O)Nc1ccc(Cl)cn1`, for which the inhibition was 26% (inactive).

On to `CCCOc1ccc(C(=O)Nc2ccc3oc(-c4c(F)c(F)c(F)c(F)c4F)nc3c2)cc1`, for which the inhibition is 14% (inactive).

Regarding `CCOc1ccc(C(=O)NC(=S)Nc2ccc3oc(-c4cccc(F)c4)nc3c2)cc1[N+](=O)[O-]`, the inhibition is 58% (active).

For `COc1ccc(/C=C2\SC(N)=NC2=O)cc1OC(=O)c1cccc2ccccc12`, the inhibition was 53% (active).

In the case of `COC(=O)c1ccc(C2N(O)C3CCCCC3N2O)cc1` (stereo unspecified), the inhibition was 15% (inactive).

On to `Fc1ccc(CN2CCc3c([nH]c4ccccc34)C2)cc1`, for which the inhibition was 0% (inactive).

On to `Cc1cccc(N2C(=O)NC(=O)/C(=C\c3ccc(Oc4ccc([N+](=O)[O-])cn4)cc3)C2=O)c1`, for which the inhibition is 13% (inactive).

For the molecule `O=C(NCc1ccco1)c1ccc(Cl)cc1`, the inhibition is 0% (inactive).

Turning to `Cc1ccc(S(=O)(=O)Oc2ccc(/C=C3\SC(=S)NC3=O)cc2)cc1`, the inhibition is 29% (inactive).

For `CCc1ccc(-c2nc3cc(NC(=O)Cc4ccc(Cl)cc4)ccc3o2)cc1`, the inhibition is 25% (inactive).

Take `O=C(Nc1cccc2ccccc12)/C(=C/c1ccccc1)c1ccccc1`: the inhibition was 28% (inactive).

Regarding `CCOc1ccc(C(=O)Nc2ccc(C(C)=O)cc2)cc1[N+](=O)[O-]`, the inhibition is 5% (inactive).

As for `Nc1c(Cl)cc2c(c1Oc1ccccc1)C(=O)c1ccccc1C2=O`, the inhibition was 8% (inactive).

With `COc1ccc(-c2csc(/C(C#N)=C\Nc3cccc(Cl)c3Cl)n2)cc1OC`, the inhibition was 51% (active).

Take `COc1ccc(/C=C2/SC(=O)N(CNc3ccc(I)cc3)C2=O)cc1`: the inhibition was 6% (inactive).

As for `CCCC1CCc2c(sc(N)c2C#N)C1` (stereo unspecified), the inhibition was 39% (inactive).

Turning to `CCOC(=O)C1=C(C)N=c2s/c(=C\c3ccc(-c4ccc(Cl)cc4)o3)c(=O)n2C1c1ccc(OC)cc1OC` (stereo unspecified), the inhibition is 51% (active).

As to `O=[N+]([O-])c1ccc2c(c1)C(C#Cc1ccccc1)C1CCCCC1(N1CCOCC1)O2` (stereo unspecified), the inhibition is 57% (active).

For `O=C(Nc1cccc(Cl)c1Cl)c1ccc(-c2cccc(Cl)c2)o1`, the inhibition is 37% (inactive).

For `CCn1c(=O)sc2cccc(Cl)c21`, the inhibition was 50% (active).

In the case of `O=C(Nc1ccc(O)c(-c2nc3ccccc3o2)c1)c1ccc(F)cc1`, the inhibition was 6% (inactive).

Take `O=C1NC(=O)N(Cc2ccco2)C(=O)/C1=C\c1ccc(-c2ccc(Cl)c([N+](=O)[O-])c2)o1`: the inhibition is 35% (inactive).

Consider `CS(=O)(=O)N/N=C/c1ccc2c(c1)OCO2`, for which the inhibition is 0% (inactive).

Take `S=c1[nH]c2ccccc2n1CCOc1ccc(Cl)cc1`: the inhibition is 39% (inactive).

Turning to `O=C(Nc1ccccc1C#Cc1ccccc1)c1ccc(-c2ccccc2)cc1`, the inhibition was 0% (inactive).

`Cc1ccc(NC(=O)C(C)SCc2ccccc2)c(C)c1` (stereo unspecified): the inhibition was 13% (inactive).

Consider `O=C(Nc1ccc(F)cc1)c1sc2cc(Cl)ccc2c1Cl`, for which the inhibition is 6% (inactive).

`COc1cccc(OCCCCOc2ccc(Cl)cc2C)c1`: the inhibition is 29% (inactive).

For the molecule `COc1ccc(N2N=C(c3ccc(C)cc3)CC2c2cccs2)cc1` (stereo unspecified), the inhibition was 6% (inactive).

Regarding `CCc1ccccc1NC(=O)C(=O)NCCCOC`, the inhibition was 14% (inactive).

For `O=C1NC(=S)S/C1=C\c1ccc(O)c(O)c1`, the inhibition was 78% (active).

Regarding `COc1ccc(CN2C(=O)NC(=O)/C(=C\C=C\c3ccccc3)C2=O)cc1`, the inhibition was 10% (inactive).

Take `COc1ccc(OC)c(N(CC(=O)NCC(C)C)S(C)(=O)=O)c1`: the inhibition was 0% (inactive).

In the case of `Clc1cccc(OCCCCN2CCOCC2)c1Cl`, the inhibition is 55% (active).

As to `Cc1ccnc(NS(=O)(=O)Cc2ccccc2)c1`, the inhibition was 3% (inactive).

With `Cc1cccc(CSCc2nnc(NC(=O)Nc3ccc(Cl)cc3)s2)c1`, the inhibition is 31% (inactive).

For `O=C1S/C(=C/c2ccccc2)C(=O)N1CNc1ccc(I)cc1`, the inhibition was 3% (inactive).

Consider `Cc1cc([N+](=O)[O-])ccc1NC(=O)c1c(C)c(C)c(C)c(C)c1C`, for which the inhibition is 10% (inactive).

`S=C(Nc1ccc2nccnc2c1)Nc1cccc2ccccc12`: the inhibition was 27% (inactive).

In the case of `O=C(/C=C/c1ccc(-c2ccccc2Cl)o1)c1ccc(F)cc1`, the inhibition is 47% (inactive).

For `O=C1NC(=O)N(c2ccccc2F)C(=O)/C1=C/c1ccc(OCc2cccc(C(=O)O)c2)cc1`, the inhibition was 4% (inactive).

As for `CN1C(=O)NC(=O)/C(=C/c2ccc(-c3cc([N+](=O)[O-])ccc3Cl)o2)C1=O`, the inhibition was 20% (inactive).

As to `CC1=NN(c2ccc(S(N)(=O)=O)cc2)C(=O)/C1=C\c1ccc(-c2ccc(S(N)(=O)=O)cc2)o1`, the inhibition was 32% (inactive).

As to `O=C(Nc1ccc2oc(-c3ccccc3)nc2c1)c1ccc(-c2ccc([N+](=O)[O-])cc2)o1`, the inhibition is 54% (active).

Take `Cc1ccc(-n2nc3ccc(NC(=O)c4cccc([N+](=O)[O-])c4)cc3n2)cc1Cl`: the inhibition was 43% (inactive).

As for `O=C(Nc1nnc(CSCc2ccccc2)s1)Nc1ccc(Cl)cc1Cl`, the inhibition is 39% (inactive).

As for `O=C(Nc1ccc2oc(-c3ccc(F)cc3Cl)nc2c1)c1cc(Cl)ccc1Cl`, the inhibition is 18% (inactive).

`COc1cccc(C(=O)Nc2ccc(-c3nc4cc(C)ccc4o3)c(O)c2)c1`: the inhibition is 36% (inactive).

On to `O=C1NC(=O)/C(=C\c2ccc(Cl)cc2Cl)S1`, for which the inhibition is 16% (inactive).

Turning to `CCc1ccc(C(=O)CSC2=C(C#N)C(c3ccc(Br)cc3)C(C(C)=O)=C(C)N2)cc1` (stereo unspecified), the inhibition is 26% (inactive).

Consider `Cc1ccc(C(=O)NC(C(=O)NC(C)(C)C)C23CC4CC(CC(C4)C2)C3)cc1` (stereo unspecified), for which the inhibition is 16% (inactive).

As to `CCOc1ccc(N2C(=O)NC(=O)/C(=C\c3ccc(Br)o3)C2=O)cc1`, the inhibition is 1% (inactive).

As to `COc1ccc(NC(=O)c2c(-c3c(Cl)cccc3Cl)noc2C)c([N+](=O)[O-])c1`, the inhibition was 1% (inactive).

With `Oc1ccc(C=Nc2ccc(O)cc2)cc1`, the inhibition is 4% (inactive).

Regarding `CC(C)COc1ccc(C(=O)Nc2ccc(-c3nc4ncccc4o3)cc2)cc1`, the inhibition was 8% (inactive).
